Data on 40 compounds can be found in PubChem BioAssay (NCATS).

The structures appear in SMILES notation. Results filed as inconclusive are left out. A number with no mark means an inactive call. Activity calls are given as the source filed them. Calls come from the whole dose curve; as a rule, active = well fitted activation curve with a large enough effect; inconclusive = small, poorly fitted or top-dose-only effect; inactive = no such curve, though single readings can be large or run the other way.
Potency is the fitted concentration of half-maximal effect.

The experiment deals with Cellular tumor antigen p53 (Homo sapiens) (UniProt P04637). Nature of the experiment: Primary qHTS for small molecule compounds that upregulate eGFP-tagged delta133p53alpha (in N-terminal) cells. (AID 2060322).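 For activation: cells pre-induced with doxycycline then dosed without doxycycline; series mostly up to about 56 µM; 0% = DMSO vehicle and 100% = reference activator.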 Note: nearly all actives have a fitted effect of over 75% in size. To be noted: NCI-H358 eGFP-delta133p53alpha fluorescence, 24 h; activation: hits give high values. A digest of the protocol: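 NCI-H358 cells pre-induced 24 h with 10 ng/ml doxycycline for eGFP-delta133p53alpha, plated dox-free and exposed 24 h at 37C to titrated compounds. Fixed, Hoechst-stained; gated GFP peak intensity by laser scanning cytometry, normalized to DMSO (0%) and 57.5 uM 5-azacytidine (100%).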
Chain of Cellular tumor antigen p53 (Homo sapiens) (P04637 whole entry, looked up): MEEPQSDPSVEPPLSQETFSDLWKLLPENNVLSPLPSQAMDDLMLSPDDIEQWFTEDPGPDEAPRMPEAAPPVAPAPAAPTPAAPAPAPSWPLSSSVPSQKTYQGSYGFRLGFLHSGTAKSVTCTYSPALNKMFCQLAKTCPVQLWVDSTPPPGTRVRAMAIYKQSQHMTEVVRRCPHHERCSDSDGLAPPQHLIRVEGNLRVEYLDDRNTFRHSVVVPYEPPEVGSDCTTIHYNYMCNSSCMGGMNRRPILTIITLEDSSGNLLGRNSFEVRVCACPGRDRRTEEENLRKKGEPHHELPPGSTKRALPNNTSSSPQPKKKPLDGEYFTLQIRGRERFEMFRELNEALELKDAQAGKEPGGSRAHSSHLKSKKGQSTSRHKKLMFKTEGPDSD
With `Oc1c(I)cc(Cl)c2cccnc12`, the activation was -2.51%.

Turning to `Nc1nc(-c2ccccc2)c(Br)c(=O)[nH]1`, the activation was -12.6%. For `C[C@H](Cn1cnc2c(N)ncnc21)OCP(=O)(O)O`, the activation was 61.4%. Consider `OCC(CO)N[C@H]1C[C@](O)(CO)[C@@H](O)[C@H](O)[C@H]1O`, for which the activation was -11.7%. Regarding `COc1cc(C(=O)NC2CCCNC2)cc(OC)c1OC` (stereo not given), the activation was -3.95%.

`Cc1nc(-c2ccc(Cl)cc2)oc1COC(C)(C)C(=O)O`: the activation was 1.67%.

As to `CC1(C)CCC[C@@]2(C)[C@@H]1CC[C@@]1(C)OC(=O)C[C@H]21`, the activation was -11.9%.

For `C=CC(=O)Nc1cc(NC(=O)c2ccc(C)c(NC(=O)c3ccno3)c2)cc(C(F)(F)F)c1`, the activation was 4.58%. For the compound `Cc1c(I)c(=O)n(-c2ccccc2)n1C`, the activation was -10.7%. With `Nc1nc(F)nc2c1ncn2[C@@H]1O[C@H](COP(=O)(O)O)[C@@H](O)[C@H]1O`, the activation was -4.99%. As for `CC(C)(C)NCC(O)COc1ccccc1OCC1CCCO1` (stereo not given), the activation was 10.9%. Take `NS(=O)(=O)c1cc2c(cc1C(F)(F)F)NC(Cc1ccccc1)NS2(=O)=O` (stereo not given): the activation was -6.69%. Regarding `C[C@]12CCC(=O)C=C1[C@@H]1CC1[C@H]1[C@H]3[C@@H]4C[C@H]4[C@@]4(CCC(=O)O4)[C@@]3(C)CC[C@H]12` (stereo not given in full), the activation is 8.34%. `CC[C@H](c1ccc(O)cc1)[C@@H](CC)c1ccc(O)cc1`: the Potency is 12.3 µM (active). As to `C[C@H]1C[C@H]2[C@@H]3CCC4=CC(=O)C=C[C@]4(C)[C@@]3(Cl)[C@@H](O)C[C@]2(C)[C@@]1(O)C(=O)CO`, the activation was -4.18%. For the compound `CC1(C)S[C@@H]2[C@H](NC(=O)C(c3ccccc3)S(=O)(=O)O)C(=O)N2[C@H]1C(=O)O` (stereo not given in full), the activation was -13%. Same read-out and setting: under `CCc1ccc(C(=O)C(C)CN2CCCCC2)cc1` (stereo not given) stands -5.86%; under `COc1ccc(O)cc1`, 1.69%. On the same count and under the same terms, in the case of `O=C(Nc1ccc(Oc2ccc(Cl)cc2)c(Cl)c1)c1cc(I)cc(I)c1O` it was -20.9%; in that of `COc1ccc(S(=O)(=O)Nc2nnc(CC(C)C)s2)cc1`, -11.7%.

With `COC(=O)c1cccnc1`, the activation was -4.18%.

For `CCCCC(CC)COC(=O)c1ccc(N(C)C)cc1` (stereo not given), the activation is 0.837%. Same read-out and setting: in the case of `CC1(C)[C@H]2CC[C@]3(C)[C@@H](C(=O)C=C4[C@@H]5C[C@@](C)(C(=O)O)CC[C@]5(C)CC[C@]43C)[C@@]2(C)CC[C@@H]1O` it was 3.97%; in that of `COc1cc2nc(Cl)nc(N)c2cc1OC`, -37.9%.

`O=c1[nH]c(=O)n([C@H]2O[C@H](CO)[C@@H](O)[C@@H]2O)cc1/C=C\Br`: the activation is 3.35%.

As for `Cc1nc(NC(=O)N2CCC[C@@H]2C(N)=O)sc1-c1ccnc(C(C)(C)C(F)(F)F)c1`, the activation was -9.38%. For `COC(=O)c1cc(Cl)c(NC(C)=O)cc1OC`, the activation was 11.9%. The same measure, in the same setting: under `CN1CCCN(C(=O)c2cccc(-c3ccc(C=C4C(=O)Nc5ccc(Cl)cc54)o3)c2)CC1` stands 19.8%; under `CC(=O)Nc1ccc(OCC(O)CNC(C)C)cc1` (stereo not given), -14.2%; under `Cc1cc(C=c2sc3nc4ccccc4n3c2=O)c(C)n1-c1ccccc1`, -10.2%. As for `CCCN(CCc1cccs1)[C@H]1CCc2c(O)cccc2C1`, the activation is 5.08%. For `CCc1c(C(=O)Nc2cc(S(=O)(=O)N(CC)CC)ccc2O)[nH]c(C)c1C(C)=O`, the activation was -38%.

In the case of `O=C(CCN1CCN(CCO)CC1)N1c2ccccc2Sc2ccc(C(F)(F)F)cc21`, the activation is -5.08%.

As to `CCN(CCCc1ccccc1)CCCc1ccccc1`, the activation was -1.67%.

Take `COc1ccc(OC(=O)N(CC(=O)O)Cc2ccc(OCCc3nc(-c4ccccc4)oc3C)cc2)cc1`: the activation is -10.7%. Still for that read-out and setting: in the case of `COc1c(C)c2c(c(O)c1CC=C(C)CCC(=O)O)C(=O)OC2` it was -14.1%. Consider `CCN(CC)C(=O)C1CN2CCc3cc(OC)c(OC)cc3C2CC1OC(C)=O` (stereo not given), for which the activation was -9.21%. On the same count and under the same terms, in the case of `CCNC(=O)CCCC=CC[C@@H]1[C@H](C=CC(O)CCc2ccccc2)[C@@H](O)C[C@@H]1O` (stereo not given in full) it was -2.33%; in that of `COc1ccnc2[nH]cc(C(=O)C(=O)N3CCN(C(=O)c4ccccc4)C[C@@H]3C)c12`, 3.59%.

For `CCN(CC)CC(=O)OCC(=O)[C@@]1(O)CC[C@H]2[C@@H]3CCC4=CC(=O)CC[C@]4(C)[C@H]3[C@@H](O)C[C@@]21C`, the activation is -4.18%.
